KB-3-1 cytotox – kills parental KB-3-1 adenocarcinoma cells | KB-3-1 viability, CellTiter-Glo ATP luminescence, 72 h | Potency, µM (top dose mostly 46.1 µM), usual class: cytotoxic | 400,000 compounds, 1.4% hits; also: nearly all actives have a fitted effect of over 60% in size
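Cytotoxicity measured as CellTiter-Glo luminescence after 72 h at 37 C. Compound titrations were pinned onto drug-naive KB-3-1 parental adenocarcinoma cells grown in DMEM with 10% FBS, and normalized data fitted to concentration-response curves.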
TDP1 cell CPT – growth inhibition of DT40 Tdp1-/-;hTDP1 cells with camptothecin (screen for TDP1 inhibitors); chicken DT40 Tdp1-/-;hTDP1 cells + 20 nM CPT, ATP luminescence, 48 h; Potency, µM (series often up to 46.2 µM), without a hit: top-dose activity change, negative = growth inhibition, most hits filed as inhibitors; 420,000 compounds, 12% hits; AID 686979; also: nearly all actives have a fitted effect of over 55% in size
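Cell growth measured by CellTiter-Glo luminescence after a minimum 48 h, 37 C compound exposure with 20 nM CPT in Tdp1-knockout DT40 cells stably expressing hTDP1, seeded 400/well; qHTS titration format.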
HT1080 IDH1KD tx – kills HT-1080 cells with IDH1 knockdown; Potency, µM (series often up to 46.1 µM), without a hit: at the top dose activity, negative = toxicity, hits mostly cytotoxic; HT-1080 IDH1 knockdown viability, ATP luminescence, 48 h; 360,000 compounds, 2% hits;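 also: 0% = DMSO wells and -100% = cell-free medium wells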
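Using the IDH1-knockdown HT-1080 line run in the same batch and compound series as the NT line, viability after 48 h at 37 °C was determined by CellTiter-Glo luminescence and expressed as % activity.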
DT40 TDP1 no CPT – qHTS for Inhibitors of human tyrosyl-DNA phosphodiesterase 1 (TDP1): qHTS in cells in absence of CPT; 420,000 compounds, 15% hits; DT40 Tdp1-/- hTDP1 cells, no CPT, ATP luminescence, 48 h; Potency, µM (doses to about 46.2 µM), without a hit: at the top dose activity change, negative = growth inhibition, actives largely listed as inhibitors; AID 686978, 2013; also: nearly all actives have a fitted effect of over 55% in size
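Camptothecin absent (DMSO only). Human TDP1-complemented DT40 knockout cells, 400 cells/well, 37 °C for minimum 48 hr; ATP measured via CellTiter-Glo, 30 min dark incubation, luminescence.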
KB-V1 cytotox – KB-V1 MDR subline cytotoxicity; KB-V1 MDR cells viability, CellTiter-Glo, 72 h; 400,000 compounds, 3.4% hits; Potency, µM (highest dose often 46.1 µM), actives largely listed as cytotoxic; also: nearly all actives have a fitted effect of over 60% in size
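Luminescent ATP read-out (CellTiter-Glo, 10 min) measures survival of drug-selected KB-V1 MDR cells after 72 h, 37 degrees C compound exposure. Medium: phenol-red-free DMEM, 10% FBS. Values from fitted concentration-response curves.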
HT1080NT lethal – kills 2HG-producing HT-1080-NT fibrosarcoma cells. HT-1080-NT fibrosarcoma viability, CellTiter-Glo ATP luminescence, 48 h. Potency, µM (highest dose often 46.1 µM), for inactives: at the highest dose activity, negative = less viability, usual class: cytotoxic. 360,000 compounds, 1.6% hits. AID 686970;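 also: NT is the 2HG producing partner of a matched IDH1 knockdown line; 0% = DMSO-treated cells and -100% = media-only wells without cells; nearly all actives have a fitted effect of over 55% in size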
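Viability by CellTiter-Glo luminescence after 48 h compound exposure at 37C of HT-1080-NT cells (750/well, RPMI, 5% FBS). % activity scaled between DMSO wells and medium-only wells, then curve-fitted and categorized by curve class.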
An asterisk follows results filed as active; i = inactive; ? = inconclusive; . = no result given; [ ] = dose if it differs, or a comment. Only some compounds are listed: those with a hit (about 19% of all), similar ones and a draw of the others. Calls follow the shape of the dose curve; as a rule, active = well fitted curve in the direction sought with a large enough effect; inconclusive = small, poorly fitted or top-dose-only effect, or another doubt; inactive = no such curve, though single readings can be large; an effect the other way counts as inactive or inconclusive. Unless noted, % is scaled to controls: 0 for no effect and ±100 for the full control effect; potency is read from the fitted curve at half-maximal effect.

SMILES	KB-3-1 cytotox	TDP1 cell CPT	HT1080 IDH1KD tx	DT40 TDP1 no CPT	KB-V1 cytotox	HT1080NT lethal
COc1ccc(NC(=O)CN(C)C(=O)c2c(C)nn(Cc3ccccc3)c2C)cc1	i	-22%	1%	-1%	i	13%
COCCN(C(=O)c1snc(C(N)=O)c1N)C(C(=O)NC1CCCCC1)c1ccc(N(C)C)cc1 (stereo not given)	i	-26%	2%	15µM*	i	11%
COc1ccc(C(=O)Nc2nc(CC(=O)NCc3ccc(F)cc3)cs2)cc1	i	?	-4%	?	?	1%
CCCCc1ccc(NC(=O)CSc2nc3ncccc3[nH]2)cc1	i	2.6µM*	0%	1.2µM*	i	7%
C/C(=C\C(=O)c1ccc(C)o1)Nc1ccc2c(c1)OCO2	i	-7%	7%	-18%	i	7%[9.24 µM]
CCSc1nnc(NC(=O)CSc2nccn2-c2cc(C)cc(C)c2)s1	i	-3%	13%	-3%	i	19%
COc1ccc(OCC(=O)NCc2ccc3c(c2)CCN3C(=O)c2ccccc2)cc1	.	15µM*	.	13µM*	.	.
Cc1ccc(S(=O)(=O)NCCC(c2ccccc2)c2ccco2)cc1 (stereo not given)	i	-22%	-6%	?	23µM*	-1%
CCN(CC)c1ccc(/C=C2\SC(N)=NC2=O)cc1	i	-2%	2%	-19%	?	1%
COc1ccc(N2CCN(c3oc(/C=C/c4cc(OC)c(OC)c(OC)c4)nc3C#N)CC2)cc1	.	2.9µM*	.	3.7µM*	.	.
O=C(/C=C/c1cccc([N+](=O)[O-])c1)n1cnc2ccccc21	?	2.6µM*	2.6µM*	2.6µM*	?	?
Cc1ccc(-c2nc3ccccc3[nH]2)cc1NC(=O)c1ccco1	i	-25%	5%	?	i	16%
CC(C)c1ccc(-c2nc(N3CCOCC3)[nH]c(=O)c2C#N)cc1	i	3%	1%	-4%	i	3%
O=C(NCc1ccc2c(c1)OCO2)OCc1ccccc1	i	-5%	4%	-19%	i	-2%
CCC/C=N/NC(=O)c1[nH]c2c([N+](=O)[O-])cccc2c1C	23µM*	?	?	?	i	?
Cc1ccc(S(=O)(=O)c2nnn(CC(=O)Nc3ccccc3C)c2N)cc1	16µM*	15%	.	-7%	?	.
Cc1cccc(N2CCN(c3ncnc4c3nc3n4CCCCC3)CC2)c1C	i	26µM*	.	?	i	.
N=c1c(C(=O)NCc2ccccc2)cc2c(=O)n3ccccc3nc2n1Cc1ccco1	i	?	-11%	?	i	-21%
Cc1ccc2c(C)[nH]c(=O)cc2c1	?	7.3µM*	-15%	7.3µM*	i	-7%
Cc1ccc(Sc2c(O)c3ccccc3n(C)c2=O)cc1	i	-26%	14%	14%	i	11%
CC(C)(C)NC(=O)COC(=O)c1c2c(nc3ccccc13)CCC2	i	?	-17%	9.2µM*	?	-15%
N#Cc1ccc(NC(=O)COc2ccccc2C(=O)Nc2ccccc2)cc1	i	11µM*	.	?	?	.

High-throughput results from PubChem.
